Of roughly 8,800 targets only a part is listed; those with a hit were picked by preference. About 0.5% of all pairs of compound and target were hits.

Common to all, as to assay: log2 fold change, soluble protein after heating vs DMSO (PISA); higher = thermal stabilisation; K562 lysate, 10 uM; active = over 0.2 and 3.5 SD of the protein, either way, in both replicates (recomputed)
Compound in assay [1]: NCC(=O)Nc1ccc(-n2nc(C(F)(F)F)cc2-c2ccc3c(ccc4ccccc43)c2)cc1
Summed up:
(§1)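 To prepare the extract, K562 pellets were dounce-homogenised in PBS pH 7.4 with 1 mM MgCl2, giving crude material at 1 mg/mL protein. This was treated with 10 μM compound for 30 min, then heated in aliquots for 3 min over 48°C-58°C before pooling and addition of NP-40 to 0.5% at 4°C. Centrifugation at 21,000xg for 90 min left soluble protein in the supernatant, which TMTpro 16plex LC-MS/MS quantified with equalised channel sums. Results are log-two fold changes in thermal stability compared with solvent controls, from duplicates.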

Compound in another assay: O=C(CCCCCCC(=O)Nc1ccccc1)NO [vorinostat]
A digest of the protocol: as §1

Compound in a further assay: O=C(O)c1ccc2c(c1)nc(Nc1cccc(Cl)c1)c1ccncc12 [silmitasertib]
A digest of the protocol:
as §1

Compound in assay [2]: O=C1NC(=O)C(c2cnc3ccccn23)=C1c1cn2c3c(cc(F)cc13)CN(C(=O)N1CCCCC1)CC2
A digest of the protocol:
as §1

Compound in the next assay: c1cn2cc(-c3ccc4cn[nH]c4c3)nc(Nc3ccc(N4CCOCC4)cc3)c2n1 [entospletinib]
Summed up:
as §1

Sequence of UniProt O94822 (O94822 whole entry, looked up): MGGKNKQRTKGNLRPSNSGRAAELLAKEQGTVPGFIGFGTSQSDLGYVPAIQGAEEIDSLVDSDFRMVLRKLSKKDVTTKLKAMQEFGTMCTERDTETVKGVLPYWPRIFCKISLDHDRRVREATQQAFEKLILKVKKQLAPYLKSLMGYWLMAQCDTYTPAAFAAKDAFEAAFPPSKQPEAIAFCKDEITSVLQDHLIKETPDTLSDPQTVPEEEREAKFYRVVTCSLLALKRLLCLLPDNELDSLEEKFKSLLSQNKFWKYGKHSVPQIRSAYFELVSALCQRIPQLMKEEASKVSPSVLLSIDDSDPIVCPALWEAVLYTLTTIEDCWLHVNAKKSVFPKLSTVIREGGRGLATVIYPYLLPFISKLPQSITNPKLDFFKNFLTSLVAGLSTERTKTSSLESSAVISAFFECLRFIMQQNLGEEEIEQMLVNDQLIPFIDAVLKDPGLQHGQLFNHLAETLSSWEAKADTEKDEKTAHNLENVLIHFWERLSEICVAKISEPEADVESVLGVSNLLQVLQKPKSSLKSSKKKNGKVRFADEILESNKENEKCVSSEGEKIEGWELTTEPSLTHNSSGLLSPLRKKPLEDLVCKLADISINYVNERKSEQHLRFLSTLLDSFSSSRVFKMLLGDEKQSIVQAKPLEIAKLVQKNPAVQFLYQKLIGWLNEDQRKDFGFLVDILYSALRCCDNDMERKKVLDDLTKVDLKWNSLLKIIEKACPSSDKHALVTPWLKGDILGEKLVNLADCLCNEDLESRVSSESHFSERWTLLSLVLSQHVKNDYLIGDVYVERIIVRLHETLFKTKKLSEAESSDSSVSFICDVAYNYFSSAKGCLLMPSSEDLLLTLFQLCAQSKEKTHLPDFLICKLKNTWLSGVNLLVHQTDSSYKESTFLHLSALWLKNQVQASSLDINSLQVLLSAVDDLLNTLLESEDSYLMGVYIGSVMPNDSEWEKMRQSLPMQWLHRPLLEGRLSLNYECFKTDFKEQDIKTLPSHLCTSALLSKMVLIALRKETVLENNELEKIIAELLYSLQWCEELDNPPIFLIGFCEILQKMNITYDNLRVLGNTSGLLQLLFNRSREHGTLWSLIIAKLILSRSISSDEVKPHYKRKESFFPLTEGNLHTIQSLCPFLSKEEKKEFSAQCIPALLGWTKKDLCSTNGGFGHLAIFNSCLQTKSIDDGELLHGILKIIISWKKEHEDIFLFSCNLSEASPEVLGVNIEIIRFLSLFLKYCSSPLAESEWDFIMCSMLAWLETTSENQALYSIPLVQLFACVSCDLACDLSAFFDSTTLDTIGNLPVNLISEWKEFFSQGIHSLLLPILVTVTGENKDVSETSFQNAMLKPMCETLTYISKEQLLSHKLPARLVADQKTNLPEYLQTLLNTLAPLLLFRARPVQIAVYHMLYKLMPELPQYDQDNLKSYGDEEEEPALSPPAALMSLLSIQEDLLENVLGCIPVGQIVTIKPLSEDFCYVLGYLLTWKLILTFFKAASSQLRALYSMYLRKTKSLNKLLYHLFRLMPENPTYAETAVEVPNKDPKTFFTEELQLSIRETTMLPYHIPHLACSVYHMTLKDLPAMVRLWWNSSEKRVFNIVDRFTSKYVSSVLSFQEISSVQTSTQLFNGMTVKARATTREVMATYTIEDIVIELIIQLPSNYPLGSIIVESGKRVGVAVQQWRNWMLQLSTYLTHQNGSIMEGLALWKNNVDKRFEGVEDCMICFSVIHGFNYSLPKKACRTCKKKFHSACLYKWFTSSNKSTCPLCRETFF
Sequence of UniProt Q96RQ3 (Q96RQ3 whole entry, looked up): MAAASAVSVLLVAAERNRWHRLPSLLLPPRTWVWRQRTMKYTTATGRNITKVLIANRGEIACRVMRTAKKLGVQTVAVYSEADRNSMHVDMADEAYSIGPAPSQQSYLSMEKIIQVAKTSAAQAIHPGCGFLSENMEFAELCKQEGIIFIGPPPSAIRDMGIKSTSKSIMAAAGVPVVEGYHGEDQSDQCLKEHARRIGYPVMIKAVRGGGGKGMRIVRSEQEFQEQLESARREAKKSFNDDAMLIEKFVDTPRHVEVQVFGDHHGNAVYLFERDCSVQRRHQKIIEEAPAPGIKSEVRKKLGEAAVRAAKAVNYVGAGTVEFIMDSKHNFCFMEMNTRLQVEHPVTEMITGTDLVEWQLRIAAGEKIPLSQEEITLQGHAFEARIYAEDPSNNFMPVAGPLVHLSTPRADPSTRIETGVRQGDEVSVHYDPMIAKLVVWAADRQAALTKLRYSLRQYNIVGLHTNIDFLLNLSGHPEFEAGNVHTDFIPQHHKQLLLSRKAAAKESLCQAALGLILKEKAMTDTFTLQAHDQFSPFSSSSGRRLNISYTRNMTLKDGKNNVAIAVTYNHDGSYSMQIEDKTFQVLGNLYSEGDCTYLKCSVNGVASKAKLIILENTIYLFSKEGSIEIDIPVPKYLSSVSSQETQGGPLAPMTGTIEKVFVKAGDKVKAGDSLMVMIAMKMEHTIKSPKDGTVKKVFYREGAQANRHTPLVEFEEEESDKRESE
Sequence of UniProt Q15334 (Q15334 whole entry, looked up): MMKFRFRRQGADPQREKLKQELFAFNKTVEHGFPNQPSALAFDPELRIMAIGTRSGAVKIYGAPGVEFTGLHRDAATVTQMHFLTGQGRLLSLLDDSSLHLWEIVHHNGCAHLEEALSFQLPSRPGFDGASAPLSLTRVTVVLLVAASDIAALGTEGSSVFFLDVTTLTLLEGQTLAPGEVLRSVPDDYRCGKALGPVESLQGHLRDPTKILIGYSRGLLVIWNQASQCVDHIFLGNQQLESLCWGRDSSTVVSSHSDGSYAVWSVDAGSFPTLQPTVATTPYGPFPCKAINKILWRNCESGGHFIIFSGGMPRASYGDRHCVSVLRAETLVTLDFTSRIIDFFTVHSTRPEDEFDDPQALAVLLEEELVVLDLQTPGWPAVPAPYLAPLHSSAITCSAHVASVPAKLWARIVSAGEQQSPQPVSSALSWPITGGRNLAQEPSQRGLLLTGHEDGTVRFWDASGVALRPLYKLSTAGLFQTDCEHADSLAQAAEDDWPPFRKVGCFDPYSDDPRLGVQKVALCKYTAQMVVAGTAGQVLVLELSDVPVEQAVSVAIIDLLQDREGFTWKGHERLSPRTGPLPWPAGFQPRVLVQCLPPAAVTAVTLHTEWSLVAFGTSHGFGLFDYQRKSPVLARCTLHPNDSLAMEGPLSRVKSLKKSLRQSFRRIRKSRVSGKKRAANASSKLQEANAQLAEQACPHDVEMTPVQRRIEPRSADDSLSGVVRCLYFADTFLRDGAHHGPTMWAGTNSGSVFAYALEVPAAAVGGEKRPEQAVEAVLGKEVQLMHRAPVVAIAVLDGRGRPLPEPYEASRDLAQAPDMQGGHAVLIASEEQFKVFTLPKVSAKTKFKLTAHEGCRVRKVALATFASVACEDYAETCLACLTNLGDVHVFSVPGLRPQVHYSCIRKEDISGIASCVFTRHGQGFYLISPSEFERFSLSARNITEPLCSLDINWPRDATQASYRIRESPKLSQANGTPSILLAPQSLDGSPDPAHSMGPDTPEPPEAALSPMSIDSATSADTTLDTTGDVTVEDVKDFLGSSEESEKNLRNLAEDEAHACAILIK
Sequence of UniProt P53778 (P53778 whole entry, looked up): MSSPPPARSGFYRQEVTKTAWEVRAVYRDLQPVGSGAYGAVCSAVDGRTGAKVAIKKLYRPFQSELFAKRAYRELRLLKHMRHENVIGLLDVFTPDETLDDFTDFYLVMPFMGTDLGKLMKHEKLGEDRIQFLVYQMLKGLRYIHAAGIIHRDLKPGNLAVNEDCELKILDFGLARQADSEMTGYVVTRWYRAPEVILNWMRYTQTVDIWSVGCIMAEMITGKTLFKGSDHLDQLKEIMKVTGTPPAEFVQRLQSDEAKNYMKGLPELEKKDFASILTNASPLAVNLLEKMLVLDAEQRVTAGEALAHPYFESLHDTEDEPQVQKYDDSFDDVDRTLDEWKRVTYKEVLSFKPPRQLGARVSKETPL
Sequence of UniProt Q99661 (Q99661 whole entry, looked up): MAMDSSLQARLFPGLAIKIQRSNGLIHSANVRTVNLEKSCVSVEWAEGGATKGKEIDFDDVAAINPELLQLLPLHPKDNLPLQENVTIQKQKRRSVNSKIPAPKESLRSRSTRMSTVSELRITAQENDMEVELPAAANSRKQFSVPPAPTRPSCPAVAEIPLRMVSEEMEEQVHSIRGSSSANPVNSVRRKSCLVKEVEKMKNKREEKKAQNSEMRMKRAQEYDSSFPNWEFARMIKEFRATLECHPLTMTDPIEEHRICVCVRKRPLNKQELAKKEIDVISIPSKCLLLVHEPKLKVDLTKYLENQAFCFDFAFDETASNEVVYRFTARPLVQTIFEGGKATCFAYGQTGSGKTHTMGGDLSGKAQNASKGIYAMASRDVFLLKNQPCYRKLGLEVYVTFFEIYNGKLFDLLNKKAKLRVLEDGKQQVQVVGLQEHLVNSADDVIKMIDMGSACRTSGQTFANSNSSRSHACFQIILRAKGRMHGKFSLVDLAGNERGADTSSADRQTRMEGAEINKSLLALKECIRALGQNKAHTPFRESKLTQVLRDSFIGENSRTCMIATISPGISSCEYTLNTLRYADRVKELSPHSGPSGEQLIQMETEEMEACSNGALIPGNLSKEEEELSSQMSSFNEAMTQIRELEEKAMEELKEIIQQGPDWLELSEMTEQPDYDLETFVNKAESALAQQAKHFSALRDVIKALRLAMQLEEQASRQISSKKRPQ
Sequence of UniProt Q9NX58 (Q9NX58 whole entry, looked up): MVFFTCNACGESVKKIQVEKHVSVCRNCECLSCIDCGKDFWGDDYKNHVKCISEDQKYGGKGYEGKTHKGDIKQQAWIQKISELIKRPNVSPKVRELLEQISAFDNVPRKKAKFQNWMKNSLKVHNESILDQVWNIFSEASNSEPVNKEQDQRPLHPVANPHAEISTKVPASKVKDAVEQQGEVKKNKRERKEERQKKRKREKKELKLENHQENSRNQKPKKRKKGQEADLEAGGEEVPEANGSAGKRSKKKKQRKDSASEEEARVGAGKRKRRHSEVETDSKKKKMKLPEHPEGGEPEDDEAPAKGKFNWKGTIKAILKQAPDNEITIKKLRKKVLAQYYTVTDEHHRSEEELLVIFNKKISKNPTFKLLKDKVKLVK

With LLGL1 (UniProt Q15334), the log2 fold change in assay [1] was 0.078 (inactive); with vorinostat, -0.524 (active); with silmitasertib, 0.077 (inactive); in assay [2], -0.046 (inactive); in the assay with entospletinib, 0.042 (inactive).

On to MAPK1 (UniProt P28482), for which the log2 fold change was -0.027 (inactive) in assay [1]; 0.039 (inactive) with vorinostat; 0.042 (inactive) with silmitasertib; -0.005 (inactive) in assay [2]; -0.039 (inactive) in the assay with entospletinib.

Consider KIF22 (UniProt Q14807), for which the log2 fold change in assay [1] was 0.069 (inactive); in the assay with vorinostat it was 0.158 (inactive); in the assay with silmitasertib it was -0.128 (inactive); in assay [2] it was 0.156 (inactive); with entospletinib, 0.001 (inactive).

LYSMD3 (UniProt Q7Z3D4): the log2 fold change in assay [1] was 0.01 (inactive); with vorinostat, 0.095 (inactive); in the assay with silmitasertib, -0.022 (inactive); in assay [2] it was -0.029 (inactive); with entospletinib, 0.028 (inactive).

On to MOSPD2 (UniProt Q8NHP6), for which the log2 fold change in assay [1] was -0.364 (active); with vorinostat, 0.039 (inactive); with silmitasertib, 0.071 (inactive); in assay [2], -0.02 (inactive); in the assay with entospletinib it was -0.074 (inactive).

Take MAT2B (UniProt Q9NZL9): the log2 fold change in assay [1] is 0.019 (inactive); with vorinostat it was 0.103 (inactive); with silmitasertib, 0.005 (inactive); in assay [2], 0.021 (inactive); with entospletinib it was 0.024 (inactive).

LYAR (UniProt Q9NX58): the log2 fold change was 0.011 (inactive) in assay [1]; 0.109 (inactive) in the assay with vorinostat; 0.005 (inactive) in the assay with silmitasertib; 0.001 (inactive) in assay [2]; 0.014 (inactive) with entospletinib.

Regarding KIF21A isoform 5 (UniProt Q7Z4S6), the log2 fold change in assay [1] was 0.005 (inactive); with vorinostat it was -0.239 (active); with silmitasertib, -0.004 (inactive); in assay [2], 0.007 (inactive); in the assay with entospletinib, -0.058 (inactive).

For the target MIF4GD isoform 3 (UniProt A9UHW6), the log2 fold change in assay [1] was 0.008 (inactive); with vorinostat it was -0.232 (active); in the assay with silmitasertib, 0.018 (inactive); in assay [2], -0.012 (inactive); in the assay with entospletinib, -0.032 (inactive).

Turning to MIPEP (UniProt Q99797), the log2 fold change is 0.005 (inactive) in assay [1]; -0.043 (inactive) with vorinostat; 0.007 (inactive) with silmitasertib; -0.021 (inactive) in assay [2]; -0.028 (inactive) with entospletinib.

For MORC2 (UniProt Q9Y6X9), the log2 fold change in assay [1] is 0.014 (inactive); with vorinostat it was -0.328 (active); in the assay with silmitasertib, 0.103 (inactive); in assay [2], -0.015 (inactive); with entospletinib, 0.013 (inactive).

As for KIF15 (UniProt Q9NS87), the log2 fold change in assay [1] is 0.017 (inactive); with vorinostat it was -0.136 (inactive); with silmitasertib it was 0.02 (inactive); in assay [2], 0.004 (inactive); with entospletinib, -0.024 (inactive).

MCCC1 (UniProt Q96RQ3): the log2 fold change in assay [1] is 0.028 (inactive); with vorinostat, -0.292 (active); with silmitasertib, 0.02 (inactive); in assay [2], -0.003 (inactive); with entospletinib, 0.023 (inactive).

Consider MAPK14 isoform 2 (UniProt Q16539), for which the log2 fold change in assay [1] is -0.06 (inactive); with vorinostat, -0.328 (inactive); with silmitasertib it was 0.291 (inactive); in assay [2] it was -0.092 (inactive); with entospletinib, -0.015 (inactive).

Turning to MAD2L2 (UniProt Q9UI95), the log2 fold change is 0.075 (inactive) in assay [1]; -0.348 (active) with vorinostat; -0.006 (inactive) in the assay with silmitasertib; -0.02 (inactive) in assay [2]; 0.017 (inactive) in the assay with entospletinib.

As to LPIN1 isoform 7 (UniProt Q14693), the log2 fold change was 0.052 (inactive) in assay [1]; -0.489 (active) with vorinostat; -0.014 (inactive) in the assay with silmitasertib; 0.004 (inactive) in assay [2]; -0.193 (inactive) with entospletinib.

As to MAP3K4 (UniProt Q9Y6R4), the log2 fold change in assay [1] was -0.025 (inactive); with vorinostat, -0.524 (active); in the assay with silmitasertib, 0.229 (inactive); in assay [2], -0.025 (inactive); in the assay with entospletinib, -0.045 (inactive).

With MAPK12 (UniProt P53778), the log2 fold change in assay [1] is 0 (inactive); with vorinostat, 0.181 (inactive); in the assay with silmitasertib, -0.027 (inactive); in assay [2], -0.067 (inactive); with entospletinib, -0.027 (inactive).

As for LSG1 (UniProt Q9H089), the log2 fold change in assay [1] is -0.074 (inactive); with vorinostat, -0.052 (inactive); in the assay with silmitasertib, 0.043 (inactive); in assay [2] it was 0.096 (inactive); with entospletinib it was 0.139 (inactive).

On to KLC2 (UniProt Q9H0B6), for which the log2 fold change in assay [1] was 0.01 (inactive); in the assay with vorinostat, -0.348 (active); with silmitasertib, -0.005 (inactive); in assay [2], -0.061 (inactive); with entospletinib it was 0.034 (inactive).

On to LIMS1 isoform 3 (UniProt P48059), for which the log2 fold change in assay [1] was -0.022 (inactive); with vorinostat, 0.049 (inactive); with silmitasertib it was 0.013 (inactive); in assay [2], 0.054 (inactive); with entospletinib, -0.016 (inactive).

Regarding KIF2C (UniProt Q99661), the log2 fold change in assay [1] is 0.003 (inactive); with vorinostat, -0.464 (active); in the assay with silmitasertib it was 0.028 (inactive); in assay [2] it was 0.012 (inactive); with entospletinib, 0.024 (inactive).

Consider KIF3C (UniProt O14782), for which the log2 fold change was 1.17 (active) in assay [1]; -0.352 (inactive) with vorinostat; 0.249 (inactive) with silmitasertib; 0.074 (inactive) in assay [2]; 0.032 (inactive) in the assay with entospletinib.

Consider LTN1 isoform 3 (UniProt O94822), for which the log2 fold change in assay [1] is 0.057 (inactive); with vorinostat, -0.58 (active); with silmitasertib, 0.04 (inactive); in assay [2] it was 0.028 (inactive); with entospletinib, 0.034 (inactive).

Values taken from the supplement of paper PMC10849652.
